# In the library only some 6.1% were active in any assay of this set; here they are far more common.
# S2 tox = Viability Counterscreen for Primary qHTS for Inhibitors of ATXN expression; S2 cells (HEK-293 line with an ATXN2-luciferase reporter) viability, CellTiter-Fluor protease fluorescence, 24 h; Potency, µM (doses to about 56.7 µM), usual class: cytotoxic; actives 0.49% (n = 400,000); AID 651635, 2014; further: nearly all actives have a fitted effect of over 40% in size
# ATXN2 expr inh = Primary qHTS for Inhibitors of ATXN expression. HEK-293 ATXN2-luciferase reporter, luminescence, 24 h. Potency, µM (titrated, usually from 57 µM), inactives show top-dose activity change, negative = inhibition, most hits filed as inhibitors. actives 0.72% (n = 360,000); further: on the % scale 0 is the no-effect control and ±100 the full control effect; nearly all actives have a fitted effect of over 55% in size
#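 ATXN2-luciferase reporter cells (luciferase flanked by upstream and downstream ATXN2 gene portions) were treated 24 h at 37 °C with compounds at up to 57 uM. SteadyGlo luminescence gave expression; GF-AFC fluorescence gave viability.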
# TGFb inhibitor = qHTS for Inhibitors of TGF-b; HepG2 CAGA-GFP TGF-b/SMAD3 reporter, GFP fluorescence, 18 h; TGF-beta stimulated, 500 pg/mL final; Potency, µM (top dose mostly 46.1 µM), inactives show at the top dose activity, negative = inhibition, most hits filed as inhibitors; actives 1.2% (n = 410,000); further: on the % scale 0 is the no-effect control and ±100 the full control effect; nearly all actives have a fitted effect of over 65% in size
#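 Per well, imaged GFP fluorescence of HEPG2 CAGA-GFP cells gives the signal; cells get compound, then TGF-beta (500 pg/mL final), 18 h at 37 degrees C; %Activity versus -TGF-beta and +DMSO controls.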
# RORgamma inh = qHTS for inhibitors of ROR gamma transcriptional activity; Drosophila S2 Gal4-RORgamma UAS-luciferase reporter, 20 h; Nuclear receptor ROR-gamma (Mus musculus), P51450; actives 5.4% (n = 310,000); Potency, µM (doses to about 53.6 µM), for the others: top-dose activity change, negative = inhibition, most hits filed as inhibitors; further: on the % scale 0 is the no-effect control and ±100 the full control effect; nearly all actives have a fitted effect of over 60% in size
# Target sequence (P51450 whole entry, looked up, the tested form may be a part): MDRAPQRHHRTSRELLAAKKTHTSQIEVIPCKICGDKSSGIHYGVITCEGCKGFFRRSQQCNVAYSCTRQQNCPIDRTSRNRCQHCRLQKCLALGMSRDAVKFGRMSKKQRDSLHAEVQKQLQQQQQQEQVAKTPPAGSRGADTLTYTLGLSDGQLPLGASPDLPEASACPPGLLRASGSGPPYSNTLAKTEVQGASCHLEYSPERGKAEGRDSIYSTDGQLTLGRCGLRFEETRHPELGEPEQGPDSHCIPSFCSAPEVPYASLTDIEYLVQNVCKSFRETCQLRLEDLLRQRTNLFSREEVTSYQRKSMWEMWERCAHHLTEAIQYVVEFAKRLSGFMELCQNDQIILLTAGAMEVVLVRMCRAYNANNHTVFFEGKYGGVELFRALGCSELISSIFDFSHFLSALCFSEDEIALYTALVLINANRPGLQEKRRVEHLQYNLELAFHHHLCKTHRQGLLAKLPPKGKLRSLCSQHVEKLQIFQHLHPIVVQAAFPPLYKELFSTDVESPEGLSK
#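 Drosophila Schneider cells stably carrying a metallothionein-driven Gal4 DBD–ROR gamma fusion and a UAS-Photinus luciferase reporter were exposed to compound for 1 hr, then induced with copper sulfate (700 uM final) for 20 hr at ambient temperature before luminescence reading.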
# Gal4-VP16 FLuc = VP16 counterscreen qHTS for inhibitors of ROR gamma transcriptional activity; Drosophila S2 Gal4-VP16 UAS-luciferase, luminescence, 20 h; Potency, µM (highest dose often 53.6 µM), without a hit: top-dose activity, negative = inhibition, hits mostly inhibitors; actives 3.5% (n = 310,000); AID 2546, 2010;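 further: Gal4-VP16 expression switched on by copper sulfate through the metallothionein promoter; on the % scale 0 is the no-effect control and ±100 the full control effect; nearly all actives have a fitted effect of over 50% in size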
# HepG2 tox = qHTS for Inhibitors of TGF-b: Cytotox Counterscreen. HepG2 CAGA-GFP viability, ATP luminescence, 18 h. AID 588856, 2011. actives 0.76% (n = 410,000). Potency, µM (doses to about 46.1 µM), for the others: at the top dose activity change, negative = cytotoxicity, most hits filed as cytotoxic
#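 CellTiter-Glo luminescence gave cytotoxicity after 18 hours at 37 degrees C. The cells were HepG2 CAGA-GFP in 1% FBS DMEM, stimulated with 500 pg/mL TGF-beta after compound addition. %Activity was normalised to no-cell wells (complete cell-killing) and DMSO (no toxicity), and curves were fitted and classified.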
# * hit, by the source's call; i = inactive; ? = inconclusive; / = no result given; [ ] = another dose, or the depositor's remark. The call rests on the fitted dose curve; in most records, active means well fitted curve in the direction sought with a large enough effect; inconclusive means small, poorly fitted or top-dose-only effect, or another doubt; inactive means no such curve, though single readings can be large; an effect the other way counts as inactive or inconclusive. Potency means the concentration at half of the fitted maximal effect.
SMILES,S2 tox,ATXN2 expr inh,TGFb inhibitor,RORgamma inh,Gal4-VP16 FLuc,HepG2 tox
Cc1c(C(=O)NCc2cccc(Cl)c2)sc2nc3n(c(=O)c12)CCC3,/,/,1.7%,/,/,-7.8%
COC(=O)[C@@H]1[C@H]2SC(C)(C)[C@H](C(=O)OC)N2C(=O)N1Cc1cc2ccccc2n1S(=O)(=O)c1ccccc1,/,/,0.6%,/,/,3.6%
Cn1c(C2CCCCC2)nc2ccccc21,i,12.3%,-7.8%,11.2µM*,?,-34.6%
COc1cc(NC(=O)Cn2c(-c3ccccc3)cc(C(C)=O)c2C)cc(OC)c1,/,/,0.0%,/,/,6.1%
COC[C@@H](c1ccc(C(F)(F)F)cc1)N1CCN(C2(C)CCN(C(=O)c3c(C)ncnc3C)CC2)C[C@H]1C,i,-10.8%,/,/,/,/
N=c1n(CCCOc2ccccc2Cl)c2ccccc2n1CC(N)=O,i,?,12.6µM*,-17.8%,-12.7%,-188.2%
CN(Cc1ccccc1)S(=O)(=O)c1ccc(C(=O)Nc2nnc(C3CC3)o2)cc1,i,-29.7%,-22.6%,0.282µM*,0.562µM*,-8.3%
CN(Cc1ccccc1)C(=O)Cn1c(=O)c2cccn2c2ccc(F)cc21,/,/,0.0%,/,/,-2.6%
CCc1ccccc1NC(=O)C1CCN(S(=O)(=O)c2ccc3[nH]c(=O)ccc3c2)CC1,i,13.3%,-4.0%,/,/,-11.4%
CCCOC(=S)Nc1ccccc1,i,5.8%,7.4%,11.2µM*,-20.3%,-27.3%
O=C(NC(=S)Nc1ccccc1N1CCOCC1)c1ccc(-c2ccccc2F)o1,i,0.2%,-10.4%,2.82µM*,-8.7%,-33.9%
O=C(Nc1ccc(NC(=O)C2CC2)nc1)c1ccccn1,i,-37.3%,11.0%,-43.6%,7.08µM*,-39.2%
CC1(c2nnc(-c3cccc(Cl)c3)o2)CC(c2ccc(Cl)cc2)=NO1 (stereo not given),i,1.8%,15.8µM*,/,/,-10.0%
Cc1ccc2oc(-c3ccccc3)c(C(=O)O)c(=O)c2c1,i,-14.2%,-8.2%,7.08µM*,11.2µM*,-19.4%
COc1ccccc1Cn1c(CNS(=O)(=O)c2ccc(Cl)s2)nc2cccnc21,/,/,?,/,/,-22.2%
Cc1ccc(N2C(=O)CC(Sc3cccs3)C2=O)cc1 (stereo not given),i,/,-10.9%,11.2µM*,7.94µM*,2.8%
COc1ccc(CNC(=S)Nc2ccc(S(N)(=O)=O)cc2)cc1,i,-15.3%,13.6%,33.1%,3.3%,-0.9%
COc1ccc(OCc2ccc(-c3nc(C#N)c(N4CCC(C)CC4)o3)o2)cc1,i,-16.9%,18.7%,/,/,4.2%
COc1ccc(CN2CSC(=S)N(Cc3ccc(OC)cc3)C2)cc1,?,/,?,6.31µM*,17.8µM*,12.6µM*
CCN(CC)c1ccc(-c2sc(Nc3ccccc3)n[n+]2-c2ccc(F)cc2)cc1,?,-17.6%,?,10µM*,17.4%,-59.2%
Cc1nn(-c2ccccc2)c(N2CCCC2)c1/C=N/NC(=O)c1cc2ccccc2cc1O,i,?,?,3.55µM*,3.55µM*,-38.5%
CCN1/C(=C/c2cc[n+](CCCS(=O)(=O)[O-])c3ccccc23)Sc2ccccc21,i,/,28.9%,5.9%,-3.5%,-2.7%
CCOc1cccc(-c2c(C(=O)N/N=C/c3ccoc3)nnn2-c2nonc2N)c1,?,-2.8%,-2.2%,10µM*,?,-18.4%
O=C(c1nnsc1S(=O)c1ccc(Cl)cc1)N1CCOCC1 (stereo not given),/,4.6%[11.3 µM],?,1.12µM*,3.55µM*,-98.0%
CC(=O)N1CCN(C2=Nc3cccc4cccc2c34)CC1,i,-4.5%,-0.5%,28.1%,-3.8%,0.0%
COc1ccccc1NC(=O)C(=O)NCC(c1ccc2c(c1)OCO2)N1CCOCC1 (stereo not given),i,5.9%,5.1%,/,/,3.5%
CCCCCc1cc(=O)oc2c(C(CCN3CCCCC3)c3cc(OC)c(OC)c(OC)c3)c(OC)cc(OC)c12 (stereo not given),20µM*,31.6µM*,15.8µM*,?,?,12.6µM*
Cc1cc(C)n(CC(=O)N/N=C/c2cc(Br)cc([N+](=O)[O-])c2O)n1,i,/,21.8%,0.631µM*,0.891µM*,-17.5%
